FBPA Giardia inh – qHTS Assay for Inhibitors of Fructose-1,6-bisphosphate Aldolase from Giardia Lamblia; 0.71% of 290,000 active; AID 2451, 2010; purified Giardia FBPA; A8B2U2; Potency, µM (titrated, usually from 59.6 µM), inactives show top-dose activity, negative = inhibition, hits mostly inhibitors; further: potency means the concentration at half of the fitted maximal effect; on the % scale 0 is the no-effect control and ±100 the full control effect; nearly all actives have a fitted effect of over 55% in size
Target sequence (A8B2U2 whole entry, looked up): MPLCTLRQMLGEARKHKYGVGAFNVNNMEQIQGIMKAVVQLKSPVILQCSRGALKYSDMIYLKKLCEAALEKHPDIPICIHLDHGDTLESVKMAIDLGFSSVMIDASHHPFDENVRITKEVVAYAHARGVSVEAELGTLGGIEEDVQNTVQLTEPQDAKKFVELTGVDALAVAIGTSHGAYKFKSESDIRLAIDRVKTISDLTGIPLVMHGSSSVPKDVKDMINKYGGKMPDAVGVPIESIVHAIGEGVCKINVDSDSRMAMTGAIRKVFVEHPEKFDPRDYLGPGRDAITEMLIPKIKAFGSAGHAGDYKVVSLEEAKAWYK
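Giardia FBPA (40 nM reagent) was preincubated 10 min at RT with compound (up to 57.5 uM final), then substrate plus GAPDH/TPI/NAD/arsenate coupling system with diaphorase/resazurin was added; resorufin fluorescence (525/598 nm) was read after 20 min.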
Cycloheximide cs – Cycloheximide Counterscreen for Small Molecule Inhibitors of Shiga Toxin; 12% of 300,000 active; cell reporter, cycloheximide protein synthesis inhibition counterscreen; AID 2314, 2010; max response, %; in the data active means max response mostly above about 13%, no sharp cut-off; inactive means mostly below about 14%; further: read at 38.3 µM for the half of the compounds with a filed dose; 0% is about no effect
NS1 function inh – qHTS Assay for Inhibitors of Influenza NS1 Protein Function. Potency, µM (titrated, usually from 46.1 µM), without a hit: at the highest dose activity, positive = more growth. 0.4% of 270,000 active; calls by dose curve; further: potency means the concentration at half of the fitted maximal effect; actives are rising curves; nearly all actives have a fitted effect of over 50% in size
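Compounds were scored for reversing the slow growth caused by influenza A NS1 in S. cerevisiae, measured by optical density at 600 nm. Assay medium contained 2% galactose at pH 6.0; NS1-free yeast of the same strain were the positive control.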
Pf growth 48h – Primary qHTS for delayed death inhibitors of the malarial parasite plastid, 48 hour incubation; P. falciparum luciferase growth in erythrocytes, 48 h; 5.9% of 310,000 active; AID 504832, 2011; Potency, µM (series often up to 28.7 µM), for inactives: at the highest dose activity change, negative = inhibition, most hits filed as inhibitors; further: potency means the concentration at half of the fitted maximal effect; on the % scale 0 is the no-effect control and ±100 the full control effect
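First compound was added to culture medium, then infected red cells at 0.1% parasitemia and 2% hematocrit (final). After incubation at 37 C under 5% CO2, luciferase detection reagent was dispensed and light output recorded.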
Pf growth 96h – Primary qHTS for delayed death inhibitors of the malarial parasite plastid, 96 hour incubation | P. falciparum luciferase reporter growth, 96 h | Potency, µM (doses to about 28.7 µM), inactives show at the highest dose activity change, negative = inhibition, actives largely listed as inhibitors | 6.9% of 320,000 active | AID 504834, 2011; further: potency means the concentration at half of the fitted maximal effect; on the % scale 0 is the no-effect control and ±100 the full control effect
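Parasite growth measured via integrated firefly luciferase reporter in P. falciparum. Infected erythrocytes at 2% hematocrit, 0.05% parasitemia final were treated 96 hours at 37 C under 5% CO2, and luminescence was read.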
Shiga toxin inh – A qHTS for Small Molecule Inhibitors of Shiga Toxin; Vero cells, Shiga toxin protein synthesis inhibition reporter; inhibition, % at 38.7 µM; 9.2% of 290,000 active; AID 2315, 2010; in the data active means inhibition mostly above about 28%, no sharp cut-off; inactive means mostly below about 43%; further: 0% is about no effect
Starred values were filed as active, the others as inactive; [ ] = dose if it differs, or a comment. Hits are enriched below; roughly 21% of the tested compounds scored in any of these assays. Unless noted, the call rests on the fitted dose curve; in most records, active means well fitted curve in the direction sought with a large enough effect; inconclusive means small, poorly fitted or top-dose-only effect, or another doubt; inactive means no such curve, though single readings can be large; an effect the other way counts as inactive or inconclusive.

`O=C(CSc1nc2ncc(Cl)cc2[nH]1)c1ccc2c(c1)OCO2` gave FBPA Giardia inh -6.3%, Cycloheximide cs -1.7, NS1 function inh -12.4%, Pf growth 48h inconclusive, Pf growth 96h 36.5% and Shiga toxin inh 5.9.
Oc1ccc(COc2cccc3ccccc23)c2cccnc12 was read as Pf growth 48h 2.62µM* and Pf growth 96h 5.22µM*.
For CCC(C)C(N)C(=O)NC(CC(N)=O)C(=O)NC(CC(C)C)C(=O)NC(CCCCN)C(=O)NC(C)C(=O)NC(CC(C)C)C(=O)NC(C)C(=O)NC(C)C(=O)NC(CC(C)C)C(=O)NC(C)C(=O)NC(CCCCN)C(=O)NC(CCCCN)C(=O)NC(C(=O)NC(CC(C)C)C(N)=O)C(C)CC (stereo not given) the results were FBPA Giardia inh 0.1%, Cycloheximide cs -8.9 and Shiga toxin inh -15.6.
`COc1ccc(CC(=O)Nc2ccc(F)c(Cl)c2)cc1S(=O)(=O)N1CCOCC1` gave Pf growth 48h 6.57µM* and Pf growth 96h inconclusive.
For CCOC(=O)c1c(CSc2nc(C)cc(C)c2C#N)n(C)c2cc(Br)c(OC(C)=O)cc12 the results were FBPA Giardia inh 3.6%, Cycloheximide cs -1.4, NS1 function inh 9.3%, Pf growth 48h inconclusive, Pf growth 96h inconclusive and Shiga toxin inh -9.9.
For O=C(Cc1ncn[nH]1)NCCc1ccccc1 the results were FBPA Giardia inh 6.8%, Cycloheximide cs -2.6, NS1 function inh 6.5%, Pf growth 96h 7.38µM* and Shiga toxin inh -7.0.
Screening O=[N+]([O-])c1ccc(-c2nc(=S)c3c(o2)CCCC3)cc1 returned FBPA Giardia inh -6.3%, Cycloheximide cs 12.4*, NS1 function inh 0.2%, Pf growth 48h 15.9%, Pf growth 96h 89.6% and Shiga toxin inh 15.9.
`O=C(CSc1nc2[nH]ncc2c(=O)n1-c1ccccc1)N1CCCCCC1` gave FBPA Giardia inh 6.8%, Cycloheximide cs -2.0, NS1 function inh 3.0%, Pf growth 48h -21.4%, Pf growth 96h 10.4µM* and Shiga toxin inh -2.2.
For CCN(CC)CCC(c1ccc(N(C)C)cc1)c1c(OC)cc(OC)c2c1OC(=O)CC2c1ccc(OC)cc1 (stereo not given) the results were FBPA Giardia inh -0.3%, Cycloheximide cs -10.0 and Shiga toxin inh -4.0.
`O=C(O)CC1COc2ccccc2N1C(=O)c1ccccc1Cl` (stereo not given) gave FBPA Giardia inh 6.1%, Cycloheximide cs -1.4, NS1 function inh -5.8%, Pf growth 48h 0.0%, Pf growth 96h 11.9% and Shiga toxin inh 3.1.
CCOc1ccc(NC(=O)CSc2nc3ccsc3c(=O)n2CCC(=O)O)cc1 was read as FBPA Giardia inh 24.5%, Cycloheximide cs -1.9, NS1 function inh -1.9%, Pf growth 48h 21.8%, Pf growth 96h 42.4% and Shiga toxin inh 28.4.
For COc1ccccc1/C=C/C(=O)N1CCOCC1 the results were FBPA Giardia inh 7.5%, Cycloheximide cs -1.1, NS1 function inh 6.8%, Pf growth 96h 11.3% and Shiga toxin inh -3.6.
For O=C(c1cccc(F)c1)N1CCC2(CC1)CN(c1ccc(-c3ccccc3)cc1)C2 the results were FBPA Giardia inh 0.8%.
For CCCc1cc(=O)oc2cc(OCC(=O)NCCc3ccc(S(N)(=O)=O)cc3)ccc12 the results were Cycloheximide cs -7.6, NS1 function inh 5.4%, Pf growth 48h 2.6%, Pf growth 96h inconclusive and Shiga toxin inh -3.5.
O=C(CNC(=O)c1ccco1)N/N=C/c1ccc(C(=O)O)cc1 was read as FBPA Giardia inh -16.8%, Cycloheximide cs 5.9, NS1 function inh 13.0%, Pf growth 48h inconclusive, Pf growth 96h 13.4% and Shiga toxin inh -12.5.
`O=c1c2ccccc2nnn1CSc1nnnn1-c1ccc(O)cc1` gave FBPA Giardia inh 0.5%, Cycloheximide cs 32.4*, Pf growth 48h 38.5%, Pf growth 96h 46.6% and Shiga toxin inh 67.3*.
Screening Cc1nc([N+](=O)[O-])c(N2CCN(Cc3ccccc3)CC2)n1Cc1ccccc1 returned FBPA Giardia inh 4.6%, Cycloheximide cs -4.9, NS1 function inh -0.8%, Pf growth 96h 16.5µM* and Shiga toxin inh -13.1.
`Cc1cnc(NC(=O)C2CC(=O)N(c3cccc(Cl)c3)C2)s1` (stereo not given) gave FBPA Giardia inh -4.8%, Cycloheximide cs -3.0, NS1 function inh 3.4%, Pf growth 48h 2.3%, Pf growth 96h 3.3% and Shiga toxin inh -7.8.
`COc1ccc(-c2cn3ccccc3n2)cc1` gave FBPA Giardia inh -13.2%, Cycloheximide cs 31.5*, NS1 function inh -3.3%, Pf growth 48h 115.1%, Pf growth 96h -9.7% and Shiga toxin inh 45.7.
O=C(CCCc1ccccc1)Nc1ccccn1 was read as FBPA Giardia inh -6.5%, Cycloheximide cs 19.0*, NS1 function inh -4.1%, Pf growth 48h 27.6%, Pf growth 96h 85.2% and Shiga toxin inh 74.1*.
CCOc1ccccc1-n1c(SCC(=O)NC(C)(C)C)nnc1-c1ccoc1C was read as FBPA Giardia inh -3.4%, Cycloheximide cs 18.4, NS1 function inh 3.8%, Pf growth 48h 13.1µM*, Pf growth 96h inconclusive and Shiga toxin inh 8.8.
`CC1CCCCN1C(=O)C12CCC(C)(/C(=N/O)C1)C2(C)C` (stereo not given) gave FBPA Giardia inh 7.2%, Cycloheximide cs -3.2, NS1 function inh 0.4%, Pf growth 48h 1.5%, Pf growth 96h 19.7% and Shiga toxin inh -7.1.
For CC(C)Cc1nnc(NC(=O)c2ccc([N+](=O)[O-])cc2)s1 the results were FBPA Giardia inh -0.6%, Cycloheximide cs 17.0*, NS1 function inh 9.5%, Pf growth 48h 63.2%, Pf growth 96h 47.0% and Shiga toxin inh 22.8.
For COc1ccc(NC(=O)c2cc(=O)c3ccccc3o2)cc1Cl the results were FBPA Giardia inh 8.6%, Cycloheximide cs 5.8, NS1 function inh 3.4%, Pf growth 48h inconclusive and Pf growth 96h -13.5%.
CCCCNc1nc(C)nc2c1nc(-c1ccccc1)n2CCCN1CCCCC1C (stereo not given) was read as FBPA Giardia inh 4.0%.
CCN(CC)S(=O)(=O)c1ccc(C(=O)NCC(=O)NCCCc2ccccc2)cc1 was read as FBPA Giardia inh -0.1%, Cycloheximide cs -2.7, NS1 function inh inconclusive, Pf growth 48h 0.0%, Pf growth 96h 15.4% and Shiga toxin inh 19.4.
Screening CCOc1ccc(CCNC(=O)COC(=O)COc2ccc(Br)cc2)cc1OCC returned Cycloheximide cs -0.7, NS1 function inh -35.9%, Pf growth 48h inconclusive, Pf growth 96h inconclusive and Shiga toxin inh -16.0.
`O=C(Nc1ccccc1)c1ccccc1Oc1ccc(C(F)(F)F)cc1[N+](=O)[O-]` gave FBPA Giardia inh -3.1%, Cycloheximide cs -0.3, NS1 function inh -31.1%, Pf growth 48h -14.5%, Pf growth 96h 16.8% and Shiga toxin inh -12.9.
CCC(=O)c1ccc(OCC(=O)OCC(=O)NC2CCCCCCC2)cc1 was read as Cycloheximide cs -0.6, NS1 function inh -19.3%, Pf growth 48h 11.8%, Pf growth 96h 20.9% and Shiga toxin inh -12.3.

Screening data: PubChem BioAssay, National Center for Advancing Translational Sciences (NCATS)
